Laboratory results: PubChem BioAssay (Tox21)
Records with an inconclusive call do not appear. Entries that show only a call come without a potency. Calls of active or inactive are those of the source. Unless noted, calls follow the shape of the dose curve; as a rule, active = well fitted curve in the direction sought with a large enough effect in the repeat runs; inconclusive = weak or mixed curves; inactive = no such curve, though single readings can be large; an effect the other way counts as inactive or inconclusive.

What was measured:
[1] = qHTS assay to identify small molecule antagonists of the glucocorticoid receptor (GR) signaling pathway - cell viability counter screen (AID 720693); also: nearly all actives have a fitted effect of over 55% in size
[2] = qHTS assay for identifying genotoxic compounds that show differential cytotoxicity against isogenic chicken DT40 cell lines with known DNA damage response pathways - wild type cell line (AID 743012); also: nearly all actives have a fitted effect of over 60% in size
Summary of the method: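 Quantitative HTS on parental DT40 cells: 40 h compound treatment at 37 C/5% CO2, with viability then determined by CellTiter-Glo luminescence. Values serve as the DNA repair-proficient reference for differential cytotoxicity.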

[3] = qHTS assay for identifying genotoxic compounds that show differential cytotoxicity against isogenic chicken DT40 cell lines with known DNA damage response pathways - Rad54/Ku70 mutant cell line (AID 743015); also: nearly all actives have a fitted effect of over 60% in size
[4] = qHTS assay to identify small molecule antagonists of the androgen receptor (AR) signaling pathway - cell viability counter screen (AID 743033; also: nearly all actives have a fitted effect of over 45% in size)
[5] = biological target: Androgen receptor (Homo sapiens) (UniProt P10275); experiment: qHTS assay to identify small molecule antagonists of the androgen receptor (AR) signaling pathway (AID 743035; active = well fitted inhibition curve with a large enough effect in the signal ratio in the repeat runs, not every such curve was filed as active; the % refers to the signal ratio)
Sequence of Androgen receptor (Homo sapiens) (P10275 whole entry, looked up): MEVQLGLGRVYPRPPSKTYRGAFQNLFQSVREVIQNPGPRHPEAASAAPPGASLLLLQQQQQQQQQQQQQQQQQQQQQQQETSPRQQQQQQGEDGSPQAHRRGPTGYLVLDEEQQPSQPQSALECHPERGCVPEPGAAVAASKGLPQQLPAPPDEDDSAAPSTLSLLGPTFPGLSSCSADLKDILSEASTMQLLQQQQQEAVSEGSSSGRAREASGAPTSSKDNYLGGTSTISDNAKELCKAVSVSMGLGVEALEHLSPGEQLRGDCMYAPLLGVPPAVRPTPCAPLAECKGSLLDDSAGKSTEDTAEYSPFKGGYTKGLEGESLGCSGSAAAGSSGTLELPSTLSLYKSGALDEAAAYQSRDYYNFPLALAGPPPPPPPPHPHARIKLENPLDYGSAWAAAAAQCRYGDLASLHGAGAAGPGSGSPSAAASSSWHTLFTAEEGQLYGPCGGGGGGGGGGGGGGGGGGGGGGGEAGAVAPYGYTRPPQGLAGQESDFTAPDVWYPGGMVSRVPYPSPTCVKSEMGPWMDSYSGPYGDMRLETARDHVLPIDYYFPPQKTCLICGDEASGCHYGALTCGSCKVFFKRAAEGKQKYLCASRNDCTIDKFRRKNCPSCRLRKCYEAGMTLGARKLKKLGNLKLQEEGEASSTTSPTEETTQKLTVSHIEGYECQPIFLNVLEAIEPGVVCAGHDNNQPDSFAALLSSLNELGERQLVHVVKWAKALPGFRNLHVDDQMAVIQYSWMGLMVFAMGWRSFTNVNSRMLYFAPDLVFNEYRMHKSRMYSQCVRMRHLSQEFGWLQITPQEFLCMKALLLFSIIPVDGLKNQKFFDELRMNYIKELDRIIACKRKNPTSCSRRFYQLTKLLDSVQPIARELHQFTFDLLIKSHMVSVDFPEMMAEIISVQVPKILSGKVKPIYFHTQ
Summary of the method: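 Cell line: GeneBLAzer AR-UAS-bla GripTite (HEK293). Stimulus: R1881 added after compound. Exposure: 16 h, 37C, 5% CO2. Readout: LiveBLAzer B/G FRET fluorescence after 2 h at room temperature.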

[6] = biological target: Androgen receptor (Homo sapiens) (UniProt P10275); experiment: qHTS assay to identify small molecule agonists of the androgen receptor (AR) signaling pathway using the MDA cell line (AID 743040; also: potency is read from the fitted curve at half-maximal effect; nearly all actives have a fitted effect of over 20% in size)
Summary of the method: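 Luminescence from ONE-Glo, read after 30 min at room temperature, reflects MMTV-driven luciferase in MDA-kb2 cells (AR- and GR-responsive). Treatment lasted 16 h at 37C, 0% CO2.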

[7] = qHTS assay to identify small molecule antagonists of the androgen receptor (AR) signaling pathway using the MDA cell line - cell viability counter screen (AID 743041; also: nearly all actives have a fitted effect of over 45% in size)
Summary of the method: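 Viability counter screen run alongside the AR antagonist reporter: cells seeded 5 h before compound, R1881 added, 16 h incubation at 37C without CO2, fluorescent CellTiter-Fluor signal quantified.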

[8] = qHTS assay to identify small molecule antagonists of the thyroid receptor (TR) signaling pathway - cell viability counter screen (AID 743064); also: nearly all actives have a fitted effect of over 50% in size
Summary of the method: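 GH3.TRE-Luc cells, 4 h pre-plating; cpd + T3 1 nM final; 37 °C 23.5 h; CellTiter-Fluor 30 min; fluorescence read.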

[9] = qHTS assay for identifying genotoxic compounds that show differential cytotoxicity against isogenic chicken DT40 cell lines with known DNA damage response pathways - Rev3 mutant cell line (AID 743014); also: nearly all actives have a fitted effect of over 55% in size

SMILES | outcome [1] | Potency [2] | Potency [3] | outcome [4] | Potency [5] | Potency [6] | Potency [7] | Potency [8] | Potency [9]
CC(=O)N1C[C@H](O)C[C@H]1C(=O)O | inactive | inactive | inactive | inactive | inactive | 26.6 µM (active) | inactive | inactive | 
CC1=CC(=O)[C@H]2C[C@@H]1C2(C)C | inactive |  | inactive | inactive |  |  | inactive | inactive | inactive
CCCO[Si](OCCC)(OCCC)OCCC | inactive | inactive | inactive | inactive |  |  | inactive | inactive | 
